This passage reports Potency results from PubChem BioAssay AID1347076 (National Center for Advancing Translational Sciences (NCATS), 2019).

In all, about 400,000 compounds went through this assay and about 13,000 (3.2%) were called active. Entries that show only a call come without a potency. Another 18% or so got no clear call; they are omitted. The call rests on the fitted dose curve; in most records, active means well fitted cell-killing curve with a large enough effect; inconclusive means small, poorly fitted or top-dose-only effect, or effect the other way; inactive means flat fitted curve, though single readings scatter. This excerpt belongs to a sample that is enriched for actives.
Potency means the concentration at half of the fitted maximal effect.

The nature of the test: qHTS assay for MDR1-selective chemotherapeutics: Primary screen using the drug-selected MDR subline cells KB-V1. Further: nearly all actives have a fitted effect of over 60% in size. The conditions noted are these: KB-V1 MDR cells viability, CellTiter-Glo, 72 h; series mostly up to 46.1 µM. Summed up: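 Cytotoxicity via CellTiter-Glo luminescence after 72 h compound exposure at 37 degrees C. Cells: drug-selected KB-V1 line, DMEM phenol-red free plus 10% FBS. Compounds tested at multiple concentrations; normalized data fitted to concentration-effect curves.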
Background: Quantitative high-throughput screening tests each substance at several concentrations.
Turning to `O=C(COc1ccc(Br)cc1F)NC1CCN(Cc2ccccc2)CC1`, the Potency entry is “inactive”.

Regarding `Oc1ccc(Br)cc1C1C=C(c2ccc3c(c2)OCO3)NC(c2ccc(Cl)cc2)N1` (centres undefined), the Potency entry is “inactive”. On to `CCOC(=O)N1CCN(C(=O)CN(c2ccc(C)c(C)c2)S(=O)(=O)c2ccccc2)CC1`, for which the Potency is 1160 nM (active). The value for `CCOC(=O)N1CCN(C(=O)c2ccccc2N(Cc2ccccc2)S(=O)(=O)c2ccc(OC)cc2)CC1` was 20600 nM (active). As for `CCCCN(CC)C(=O)c1c[nH]c2ccc(S(=O)(=O)Nc3cccc(OC)c3)cc2c1=O`, the Potency result was “inactive”. The same measure for `CC(=O)Nc1nonc1-c1nc2ccccc2n1Cc1ccccn1`: “inactive”; for `CN(CC(=O)Nc1cccc(F)c1)C(=O)C1=COCCO1`: “inactive”; for `C(=Nc1ccc(/C=C/c2ccnc3ccccc23)cc1)c1cc2c3c(c1)CCCN3CCC2`: “inactive”. For `COc1ccccc1N(CC(=O)Nc1ccccc1C(=O)N1CCCC1)S(C)(=O)=O`, the Potency result is “inactive”.

Regarding `COc1ccc(Br)cc1C1CC(=O)Nc2c1c(C)nn2-c1nc(C)cc(C)n1` (centres undefined), the Potency result was “inactive”. The same measure for `COc1ccc(OC)c(C(O)c2ncc(-c3cccc(C(F)(F)F)c3)[nH]2)c1` (centres undefined): “inactive”; for `CCOC(=O)Nc1ccc(NC(=O)OCC)cc1`: “inactive”. The value for `O=C1OCCC1=COCCCCOC=C1CCOC1=O` was “inactive”. Turning to `COCCn1cnnc1SCC(=O)Nc1cccc(S(=O)(=O)N2CCCCC2)c1`, the Potency entry is “inactive”. For the molecule `C[C@@H]1CN([C@@H](C)CO)C(=O)c2cc(NS(C)(=O)=O)ccc2O[C@@H](C)CCCCO[C@H]1CN(C)C(=O)Nc1ccc2c(c1)OCO2`, the Potency entry was “inactive”.

On to `COc1ccc(C2=Nc3ccccc3NC(=O)C2N(C(=O)c2cc3ccccc3[nH]2)c2ccccc2)cc1` (centres undefined), for which the Potency result is “inactive”. The same measure for `COc1ccc(CNC(=O)C2CCN(C(=O)c3ccccc3)CC2)cc1`: “inactive”; for `CCc1nc2ccc(C(=O)N(C)Cc3ccco3)cn2c1N(C)C(=O)Cc1ccccc1`: “inactive”; for `CCn1c(CNC(=O)c2ccc(OC)c(OC)c2)nnc1SCC(=O)Nc1ccccc1`: “inactive”.

For the molecule `COc1ccc(/C=C(\C#N)c2c[nH]c3ccccc23)cc1`, the Potency is 1300 nM (active). Take `CCOC(=O)c1c(C)oc2ccc(OCC(=O)N(CC)CC)cc12`: the Potency entry was “inactive”. The same measure for `COc1ccccc1CNC(=O)c1cc(-c2cc(F)ccc2OC)n[nH]1`: “inactive”; for `Cc1noc(C)c1C(=O)N1CCC1(C)C(=O)NS(=O)(=O)c1ccc(C#N)cc1` (centres undefined): “inactive”; for `COc1ccc(CN2C[C@H]3CON(C)[C@H]3C[C@H]2c2ccc(-c3cccc(F)c3)cc2)cc1`: “inactive”.
